Records with an inconclusive call do not appear. Where a structure was tested more than once in an assay, its records may differ in their call. Calls of active or inactive are those of the source. Rule for the calls, unless noted: active = hit-call score of the fitted dose curve at least 0.9, where 1 is the maximum; inconclusive = response in the unintended direction; inactive = score below 0.9.
Key:
[1] = target: Steroid hormone receptor ERR1 (Homo sapiens) (UniProt P11474); assay: ATG_ERRa_TRANS: Attagene TRANS-FACTORIAL HepG2 Assay for human Estrogen-Related Receptor alpha (ERRa) (AID 2282971); conditions: HepG2 Attagene TRANS reporter, ERRa transactivation
Chain of Steroid hormone receptor ERR1 (Homo sapiens) (P11474 whole entry, looked up, the tested form may be a part): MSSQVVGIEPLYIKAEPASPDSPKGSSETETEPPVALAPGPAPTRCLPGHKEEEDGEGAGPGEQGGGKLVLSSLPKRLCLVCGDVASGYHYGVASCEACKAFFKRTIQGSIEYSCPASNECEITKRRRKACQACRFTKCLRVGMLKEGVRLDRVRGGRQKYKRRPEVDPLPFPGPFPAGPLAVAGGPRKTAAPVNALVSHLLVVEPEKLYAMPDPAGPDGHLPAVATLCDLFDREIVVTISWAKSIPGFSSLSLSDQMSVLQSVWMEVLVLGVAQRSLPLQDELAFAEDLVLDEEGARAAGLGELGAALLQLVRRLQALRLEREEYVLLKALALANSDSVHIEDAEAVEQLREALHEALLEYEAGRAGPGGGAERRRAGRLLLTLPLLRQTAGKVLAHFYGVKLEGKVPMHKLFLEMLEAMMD
Procedure, shortened: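 Signal gain relative to DMSO for an ERRa-Gal4 chimeric receptor, read as reporter mRNA by RT-PCR/capillary electrophoresis. Human HepG2 liver cells, transient multiplex reporter transfection, 24 h chemical exposure.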

[2] = target: Nuclear receptor subfamily 4 group A member 2 (Homo sapiens) (UniProt P43354); assay: ATG_NURR1_TRANS: Attagene TRANS-FACTORIAL HepG2 Assay for human Nuclear Receptor Related Protein 1 (NURR1) (AID 2282985); conditions: HepG2 Attagene TRANS reporter, mRNA readout
Chain of Nuclear receptor subfamily 4 group A member 2 (Homo sapiens) (P43354 whole entry, looked up, the tested form may be a part): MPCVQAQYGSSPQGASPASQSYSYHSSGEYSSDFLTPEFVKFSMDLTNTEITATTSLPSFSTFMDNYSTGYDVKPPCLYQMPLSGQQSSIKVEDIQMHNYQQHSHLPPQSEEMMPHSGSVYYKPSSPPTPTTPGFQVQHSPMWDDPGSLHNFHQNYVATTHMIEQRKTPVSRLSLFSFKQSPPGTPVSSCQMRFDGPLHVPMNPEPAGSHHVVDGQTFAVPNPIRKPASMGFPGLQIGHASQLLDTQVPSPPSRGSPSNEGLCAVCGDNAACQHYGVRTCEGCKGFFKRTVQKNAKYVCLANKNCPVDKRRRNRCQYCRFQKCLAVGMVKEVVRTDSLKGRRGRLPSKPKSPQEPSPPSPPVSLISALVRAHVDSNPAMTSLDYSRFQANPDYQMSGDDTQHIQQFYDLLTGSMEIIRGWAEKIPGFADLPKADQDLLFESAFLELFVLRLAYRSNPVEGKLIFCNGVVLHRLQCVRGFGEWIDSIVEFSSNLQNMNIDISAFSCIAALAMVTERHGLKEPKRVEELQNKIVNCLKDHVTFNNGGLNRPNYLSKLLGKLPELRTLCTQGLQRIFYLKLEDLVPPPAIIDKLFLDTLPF
Procedure, shortened: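 Read-out: reporter mRNA induction by RT-PCR plus capillary electrophoresis with fluorescence detection, after 24 h dosing of transfected HepG2 cells. Exogenous NR-Gal4 chimera activity drives GAL4-UAS reporter; activity fitted upward versus DMSO.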

[3] = target: Estrogen receptor beta (Homo sapiens) (UniProt Q92731); assay: OT_ER_ERbERb_0480: Odyssey Thera (OT) 8-hour HEK293T Protein-Complementation Assay for Estrogen Receptor-beta/-beta Homodimer (AID 2283357);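 note: active means signal gain over DMSO baseline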
Chain of Estrogen receptor beta (Homo sapiens) (Q92731 whole entry, looked up, the tested form may be a part): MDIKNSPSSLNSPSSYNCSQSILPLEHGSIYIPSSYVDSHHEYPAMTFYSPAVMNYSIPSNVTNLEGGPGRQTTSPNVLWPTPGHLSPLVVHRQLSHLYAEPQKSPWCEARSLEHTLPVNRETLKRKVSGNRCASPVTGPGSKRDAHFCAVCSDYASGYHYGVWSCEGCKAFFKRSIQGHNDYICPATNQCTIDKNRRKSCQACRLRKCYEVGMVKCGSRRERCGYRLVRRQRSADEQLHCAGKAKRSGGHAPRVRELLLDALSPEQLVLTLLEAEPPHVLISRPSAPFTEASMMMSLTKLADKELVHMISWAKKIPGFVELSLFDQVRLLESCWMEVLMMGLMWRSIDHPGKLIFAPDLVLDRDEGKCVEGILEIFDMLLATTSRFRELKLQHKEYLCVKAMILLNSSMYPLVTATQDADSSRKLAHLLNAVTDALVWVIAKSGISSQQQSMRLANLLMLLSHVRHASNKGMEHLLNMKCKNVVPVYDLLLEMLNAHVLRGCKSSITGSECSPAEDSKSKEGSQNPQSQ
Procedure, shortened: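 Homodimerization of ER-beta LBD measured by protein-fragment complementation in HEK293T; 8 h dosing; fixed, Draq5 counterstain; fluorescence intensity gain over DMSO baseline, positive fitting direction; laser scanning cytometry.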

[4] = target: Estrogen receptor beta (Homo sapiens) (UniProt Q92731); assay: OT_ER_ERbERb_1440: Odyssey Thera (OT) 24-hour HEK293T Protein-Complementation Assay for Estrogen Receptor-beta/-beta Homodimer (AID 2283380);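 note: scored as signal increase over DMSO baseline for both agonists and antagonists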
Procedure, shortened: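 HEK293T cells stably expressing ER beta LBD (aa 310-547) homodimer fragment-complementation reporter, dosed 24 h. Cells formaldehyde-fixed, Draq5-stained; gain in nuclear (agonist) or nuclear plus cytoplasmic (antagonist) fluorescence versus DMSO read by laser scanning cytometry.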

[5] = target: Retinoic acid receptor RXR-alpha (Homo sapiens) (UniProt P19793); assay: OT_NURR1_NURR1RXRa_1440: Odyssey Thera (OT) 24-hour HEK293T Protein Complementation Assay for Nurr1/retinoid X receptor (RXR) (AID 2283386)
Chain of Retinoic acid receptor RXR-alpha (Homo sapiens) (P19793 whole entry, looked up, the tested form may be a part): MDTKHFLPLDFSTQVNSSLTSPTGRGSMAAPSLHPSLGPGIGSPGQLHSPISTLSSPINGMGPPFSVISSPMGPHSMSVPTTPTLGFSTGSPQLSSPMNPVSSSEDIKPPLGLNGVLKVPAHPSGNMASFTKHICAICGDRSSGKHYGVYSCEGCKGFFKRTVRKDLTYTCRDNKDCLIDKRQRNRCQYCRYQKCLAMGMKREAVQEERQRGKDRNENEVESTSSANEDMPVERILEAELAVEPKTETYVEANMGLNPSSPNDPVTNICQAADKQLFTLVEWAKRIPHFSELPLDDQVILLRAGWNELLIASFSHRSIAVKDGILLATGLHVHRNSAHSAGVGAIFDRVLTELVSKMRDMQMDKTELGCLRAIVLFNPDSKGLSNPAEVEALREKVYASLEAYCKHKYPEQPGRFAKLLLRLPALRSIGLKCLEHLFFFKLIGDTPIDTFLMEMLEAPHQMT
Procedure, shortened: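 Fluorescence PCA read-out; HEK293T; 24 h post-dose; bait/prey fused to reporter fragments; gain-of-signal fit vs DMSO negative control.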

[6] = ACEA_AR_agonist_AUC_viability: ACEA Biosciences xCELLigence Real-Time Cell Analysis on Androgen Receptor Agonism for Viability (AID 2283775)
Procedure, shortened: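 Viability endpoint from xCELLigence impedance in 22Rv1 prostate cells at 80 h. Eight-point series, 100 uM maximum final.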

[7] = CCTE_Harrill_HTTr_CellCount_MCF7: CCTE's Cell Proliferation Assessment for the High-Throughput Transcriptomics (HTTr) Platform, Harrill Lab (AID 2284012);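 note: count of Hoechst-stained nuclei per well by high-content imaging in MCF-7 cells; cells exposed to compound for six hours; intended direction is loss of nuclei count meaning fewer cells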
Procedure, shortened: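 Readout: Hoechst nuclear count by high-content imaging. MCF-7, 8-point dilution series, 6 h exposure. Bidirectional fit vs DMSO baseline.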

[8] = target: Peroxisome proliferator-activated receptor gamma (Homo sapiens) (UniProt P37231); assay: OT_PPARg_PPARgSRC1_0480: Odyssey Thera (OT) 8-hour Protein-Complementation Assay for Peroxisome Proliferator-activated Receptor Gamma / SRC-1 Co-activator (AID 2283387);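 note: nuclear to cytoplasmic split Venus YFP fluorescence ratio reporting PPARg SRC-1 interaction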
Chain of Peroxisome proliferator-activated receptor gamma (Homo sapiens) (P37231 whole entry, looked up, the tested form may be a part): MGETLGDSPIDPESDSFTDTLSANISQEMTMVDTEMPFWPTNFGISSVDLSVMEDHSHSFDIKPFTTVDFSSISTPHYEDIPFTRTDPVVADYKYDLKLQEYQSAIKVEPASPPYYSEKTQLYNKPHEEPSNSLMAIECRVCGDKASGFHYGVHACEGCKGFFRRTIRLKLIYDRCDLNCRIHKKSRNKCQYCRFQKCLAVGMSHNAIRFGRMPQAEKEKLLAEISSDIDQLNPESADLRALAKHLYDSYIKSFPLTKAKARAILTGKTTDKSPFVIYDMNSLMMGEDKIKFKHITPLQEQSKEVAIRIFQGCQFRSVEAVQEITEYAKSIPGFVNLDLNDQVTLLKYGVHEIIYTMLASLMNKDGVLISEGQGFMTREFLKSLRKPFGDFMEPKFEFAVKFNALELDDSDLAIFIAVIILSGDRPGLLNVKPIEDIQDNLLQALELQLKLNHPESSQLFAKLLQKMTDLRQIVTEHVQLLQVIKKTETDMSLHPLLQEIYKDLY
Procedure, shortened: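 Split-YFP (IFP1/IFP2) PPARg/SRC-1 reporter, HEK293T, 37 °C, 5% CO2; 8 h compound; formaldehyde fix + Draq5; high-content imaging, N/C ratio, ≥350 cells/image, positive direction vs DMSO.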

[9] = ACEA_AR_antagonist_AUC_viability: ACEA Biosciences xCELLigence Real-Time Cell Analysis on Androgen Receptor Antagonism for Viability (AID 2283776);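 note: 22Rv1 human prostate cancer cells growing on impedance electrode plates; area under impedance growth curve at 80 h after dosing as viability; hits lower the growth signal relative to DMSO meaning cytotoxicity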
Procedure, shortened: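 Viability endpoint from label-free cell-index monitoring: 22Rv1 cultures treated with an eight-point 1:4 dilution series starting at 100 uM final, AUC at 80 h fitted against DMSO.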

[10] = ATG_ERE_CIS: Attagene CIS-FACTORIAL HepG2 Assay for Estrogen Response Element (ERE) (AID 2282940; active = hit-call score of the fitted dose curve at least 0.9, where 1 is the maximum; inactive = score below 0.9); conditions: HepG2 ERE cis-reporter, Attagene RNA transcript; actives raise or lower the signal
Procedure, shortened: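 Measuring endogenous transcription factor output, the assay doses transfected HepG2 cells for 24 hours and quantifies reporter transcripts by fluorescent RT-PCR and capillary electrophoresis, with DMSO as baseline.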

[11] = target: Peroxisome proliferator-activated receptor gamma (Homo sapiens) (UniProt P37231); assay: OT_PPARg_PPARgSRC1_1440: Odyssey Thera (OT) 24-hour Protein-Complementation Assay for Peroxisome Proliferator-activated Receptor Gamma/ SRC-1 Co-activator (AID 2283388);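 note: nuclear to cytoplasmic ratio of reconstituted Venus YFP fluorescence in fixed imaged cells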
Procedure, shortened: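 Cells carrying the PPARg/SRC-1 fragment-complementation reporter receive compound for 24 hours, are fixed and counterstained with Draq5, then imaged. Increased nuclear relative to cytoplasmic YFP fluorescence above DMSO baseline indicates binding activity.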

[12] = target: human Retinoic Acid Receptor beta (RARb), RARB (gene 5915) (UniProt P10826); assay: ATG_RARb_TRANS: Attagene TRANS-FACTORIAL HepG2 Assay for human Retinoic Acid Receptor beta (AID 2283004)
Chain of human Retinoic Acid Receptor beta (RARb), RARB (gene 5915) (P10826 whole entry, looked up, the tested form may be a part): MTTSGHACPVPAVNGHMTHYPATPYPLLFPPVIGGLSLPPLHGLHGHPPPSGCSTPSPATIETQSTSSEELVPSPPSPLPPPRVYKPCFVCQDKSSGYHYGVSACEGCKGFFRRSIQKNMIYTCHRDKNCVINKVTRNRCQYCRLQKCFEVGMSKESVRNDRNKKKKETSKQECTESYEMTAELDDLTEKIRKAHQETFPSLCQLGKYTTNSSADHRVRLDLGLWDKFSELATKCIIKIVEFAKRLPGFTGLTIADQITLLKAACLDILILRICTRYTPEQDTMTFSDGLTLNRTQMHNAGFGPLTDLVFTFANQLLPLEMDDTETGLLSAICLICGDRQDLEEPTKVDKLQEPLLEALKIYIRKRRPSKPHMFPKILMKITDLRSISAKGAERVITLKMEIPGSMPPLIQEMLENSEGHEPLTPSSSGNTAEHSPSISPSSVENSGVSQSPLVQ
Procedure, shortened: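 Fluorescent capillary-electrophoresis detection of GAL4-UAS reporter mRNA defines the endpoint, with induction over DMSO-treated wells scored as activity. Transiently transfected human hepatoma HepG2 cells expressing exogenous NR–Gal4 proteins are exposed to test chemicals for 24 h.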

[13] = read-out: Pselectin, SELP (gene 6403); assay: BSK_4H_Pselectin: BioMAP Diversity Plus: 4H Assay for Pselectin Biomarker Activity (AID 2283026; active = hit-call score of the fitted dose curve at least 0.9, where 1 is the maximum; inactive = score below 0.9); conditions: primary human endothelial cells (HUVEC); actives raise or lower the signal
Procedure, shortened: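 HUVEC, 24 h chemical exposure; P-selectin read by ELISA. Bidirectional curve fit vs DMSO baseline; gain or loss of signal scored.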

[14] = read-out: Macrophage colony-stimulating factor (MCSF), CSF1 (gene 1435); assay: BSK_CASM3C_MCSF: BioMAP Diversity Plus: CASM3C Assay for Macrophage colony-stimulating factor (MCSF) Biomarker Activity (AID 2283044; active = hit-call score of the fitted dose curve at least 0.9, where 1 is the maximum; inactive = score below 0.9;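 note: M-CSF protein amount quantified by ELISA after 24 h exposure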); conditions: primary human coronary artery smooth muscle cells; actives raise or lower the signal
[15] = read-out: Low-density lipoprotein receptor (LDLR), LDLR (gene 3949); assay: BSK_CASM3C_LDLR: BioMAP Diversity Plus: CASM3C Assay for Low-density lipoprotein receptor (LDLR) Biomarker Activity (AID 2283045; active = hit-call score of the fitted dose curve at least 0.9, where 1 is the maximum; inactive = score below 0.9;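 note: LDLR protein level on the cell surface quantified by ELISA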); conditions: primary human coronary artery smooth muscle cells; actives raise or lower the signal
[16] = read-out: serum amyloid A (SAA), SAA1 (gene 6288); assay: BSK_CASM3C_SAA: BioMAP Diversity Plus: CASM3C Assay for serum amyloid A (SAA) Biomarker Activity (AID 2283049; active = hit-call score of the fitted dose curve at least 0.9, where 1 is the maximum; inactive = score below 0.9;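 note: SAA protein level quantified by ELISA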); conditions: primary human coronary artery smooth muscle cells; actives raise or lower the signal
[17] = read-out: Interferon-gamma inducible Protein 10 (IP10), CXCL10 (gene 3627); assay: BSK_hDFCGF_IP10: BioMAP Diversity Plus: hDFCGF Assay for Interferon-gamma inducible Protein 10 (IP10) Biomarker Activity (AID 2283053; active = hit-call score of the fitted dose curve at least 0.9, where 1 is the maximum; inactive = score below 0.9); conditions: primary human foreskin fibroblasts; actives raise or lower the signal
Procedure, shortened: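 ELISA read-out of IP-10 (CXCL10) from primary human skin fibroblasts, 24 h after compound addition. Gain or loss of signal versus DMSO baseline, bidirectional curve fitting.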

[18] = read-out: Vascular cell adhesion molecule 1 (VCAM1), VCAM1 (gene 7412); assay: BSK_CASM3C_VCAM1: BioMAP Diversity Plus: CASM3C Assay for Vascular cell adhesion molecule 1 (VCAM1) Biomarker Activity (AID 2283055; active = hit-call score of the fitted dose curve at least 0.9, where 1 is the maximum; inactive = score below 0.9;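 note: VCAM-1 protein level quantified by ELISA on the cells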); conditions: primary human coronary artery smooth muscle cells; actives raise or lower the signal
[19] = read-out: Monokine induced gamma interferon (MIG), CXCL9 (gene 4283); assay: BSK_hDFCGF_MIG: BioMAP Diversity Plus: hDFCGF Assay for Monokine induced gamma interferon (MIG) Biomarker Activity (AID 2283063; active = hit-call score of the fitted dose curve at least 0.9, where 1 is the maximum; inactive = score below 0.9); conditions: primary human foreskin fibroblasts; actives raise or lower the signal
Procedure, shortened: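 Endpoint derived by bidirectional fitting relative to DMSO; MIG quantified via ELISA in primary human foreskin fibroblasts harvested 24 h after dosing.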

[20] = target: human Retinoic Acid Receptor gamma (RARg), RARG (gene 5916) (UniProt P13631); assay: ATG_RARg_TRANS: Attagene TRANS-FACTORIAL HepG2 Assay for human Retinoic Acid Receptor gamma (RARg) (AID 2283009);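 for AC50: AC50 is for reporter induction above DMSO meaning RARg activation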
Chain of human Retinoic Acid Receptor gamma (RARg), RARG (gene 5916) (P13631 whole entry, looked up, the tested form may be a part): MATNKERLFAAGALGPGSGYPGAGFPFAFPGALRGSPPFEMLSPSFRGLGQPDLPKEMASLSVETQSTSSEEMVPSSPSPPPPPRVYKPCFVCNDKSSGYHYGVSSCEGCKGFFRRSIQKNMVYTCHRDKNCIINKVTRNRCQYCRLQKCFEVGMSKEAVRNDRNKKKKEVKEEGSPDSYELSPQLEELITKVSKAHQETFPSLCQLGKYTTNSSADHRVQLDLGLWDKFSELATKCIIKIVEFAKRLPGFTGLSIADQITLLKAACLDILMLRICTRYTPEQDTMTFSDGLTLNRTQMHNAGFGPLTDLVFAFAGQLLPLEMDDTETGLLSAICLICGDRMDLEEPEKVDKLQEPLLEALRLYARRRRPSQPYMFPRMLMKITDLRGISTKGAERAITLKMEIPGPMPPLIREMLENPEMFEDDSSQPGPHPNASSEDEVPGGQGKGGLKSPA
Procedure, shortened: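 Readout: reporter transcript levels via RT-PCR, 6-FAM primer-extension labelling, HpaI digestion and capillary electrophoresis. Cells: HepG2 carrying transfected RARg-GAL4 chimera plus UAS reporter set. Dosing 24 h; DMSO negative control.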

Measured: AC50

O=C(O)/C=C\C(=O)O
inactive: [1] | [2] | [3] | [4] | [5] | [6] | [7]

NCc1ccccc1
inactive: [1] | [7]

O=S(=O)(O)c1cccc2ccccc12
inactive: [1] | [8] | [6] | [9]

Cc1ccccc1S(=O)(=O)O
inactive: [3] | [4]

CCCCCCCCCCCCCC
inactive: [2] | [7]

CCC(C)C1N=C(C)C(C)S1 (stereo unspecified)
inactive: [1]

CCO[Si](CCCN)(OCC)OCC
inactive: [10] | [1] | [2] | [8] | [11] | [6]

CCC(C)(CCC(C)C)C(=O)O (stereo unspecified)
inactive: [1] | [12] | [6] | [9]

Cc1cccnc1
not listed: [1] | [2] | [6] | [7] | [10] | [12] | [20]
inactive: all other assays above

CCC(C)=NO
active: [9] 50 µM
not listed: [1] | [2] | [8] | [10] | [11] | [20]
inactive: all other assays above

CCC(C)NC(N)=O (stereo unspecified)
inactive: [10] | [2]

CC[N+](CC)(CC(=O)Nc1c(C)cccc1C)Cc1ccccc1 (tested in a mixture with another compound)
inactive: [13] | [14] | [15] | [16] | [17] | [18] | [19] | [5] | [8] | [11] | [6] | [9] | [7]
active: [14] 5.41 µM | [15] 0.591 µM

Brc1ccc(Oc2ccc(Br)cc2)cc1
inactive: [2]

OCCOCCOCCOCCOCCO
inactive: [1]

CC(C)CC(=O)CC(C)C
inactive: [3] | [4] | [5]

O=C(O)c1ccccc1C(=O)O
inactive: [10] | [2] | [12] | [5] | [6] | [9]

CCCCCCCCCCCCCCCCCC[N+](C)(C)C
active: [1] 33.8 µM | [12] 15.7 µM | [20] 34.4 µM | [13] 1.34 µM | [14] 3.45 µM | [17] 2.67 µM | [18] 3.73 µM | [19] 3.28 µM
inactive: [10] | [2] | [15] | [16]

C1=CCC=C1
inactive: [6] | [9]

Oc1ccc(Cl)cc1C1CCCC1
inactive: [7]
active: [10] 8.73 µM

CCCCCCC1CCCC(=O)O1 (stereo unspecified)
inactive: [1] | [2]

CCCCCCCC#N
inactive: [1] | [20]

CN(C)c1ccc(C(c2ccccc2)c2ccc(N(C)C)cc2)cc1
inactive: [14] | [15] | [16] | [17] | [18] | [19]
active: [13] 7.46 µM

CC[N+](CC)(CC(=O)Nc1c(C)cccc1C)Cc1ccccc1
inactive: [2] | [13] | [14] | [15] | [16] | [17] | [18] | [19] | [5] | [8] | [11]

COC(=O)/C=C\C(=O)OC
active: [18] 20 µM
inactive: [1] | [13] | [14] | [15] | [16] | [17] | [19]

COC(OC)C(C)c1ccccc1 (stereo unspecified)
inactive: [10]

c1cc(N(CC2CO2)CC2CO2)ccc1Cc1ccc(N(CC2CO2)CC2CO2)cc1 (stereo unspecified)
inactive: [10] | [1]
active: [2] 70.9 µM

CCOC(=O)c1ccccc1
inactive: [10] | [1] | [2] | [3] | [4] | [5] | [8] | [11] | [6] | [9]

O=C(CC(C(=O)OC1CCCCC1)S(=O)(=O)O)OC1CCCCC1 (stereo unspecified)
inactive: [3] | [4] | [5] | [8] | [11] | [6] | [9]

Oc1ccc(Oc2ccccc2)cc1
active: [10] 1.54 µM

O=[N+]([O-])c1ccccc1C(F)(F)F
inactive: [10] | [1] | [20]

O=C1NC(=O)[C@@H]2CC=CC[C@H]12
inactive: [1]

COC(=O)CCSCCC(=O)OC
inactive: [20]

CN(C)Cc1cc(C(C)(C)C)c(O)c(C(C)(C)C)c1
active: [13] 1.56 µM | [16] 5.92 µM | [17] 12.8 µM | [18] 0.15 µM | [19] 20 µM
inactive: [13] | [14] | [15] | [16] | [17] | [18] | [19]

c1ccc2c(c1)Oc1ccccc1S2
active: [10] 63.7 µM

CC(C)CC(=O)O
inactive: [10] | [20]

CCCCCC1CCCC(=O)O1 (stereo unspecified)
inactive: [1] | [12] | [20]

CCCCCCCCCCC1CO1 (stereo unspecified)
active: [13] 33.3 µM | [17] 34 µM | [18] 3.97 µM | [19] 30.3 µM
inactive: [2] | [14] | [15] | [16]

CC(=O)c1nccs1
active: [10] 4.94 µM
inactive: [12]

O=C(OCc1ccccc1)c1ccccc1
inactive: [1] | [8] | [11]

CCCC(=O)OC/C=C(\C)CCC=C(C)C
inactive: [10]

CC1=C(CC(=O)O)c2cc(F)ccc2/C1=C\c1ccc(S(C)=O)cc1 (stereo unspecified)
inactive: [7]

O=[N+]([O-])c1ccc2nc[nH]c2c1
inactive: [10] | [2]

NC(=O)c1ccc(N)cc1
inactive: [10] | [2]

CCCCCC[C@@H](O)C/C=C\CCCCCCCC(=O)O
inactive: [3] | [4] | [5] | [8] | [11] | [6] | [9] | [7]
